mcGAS RapidFire – inhibitors of Mus musculus cyclic GMP-AMP synthase, initial high-throughput assay, cell-free, RapidFire MS | Q8C6L5 | recombinant mouse cGAS, cGAMP by RapidFire MS | inhibition, % at 12.5 µM | 0.18% of 130,000 active;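 active means inhibition of cGAS enzyme activity at or above 60%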;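 further: enzyme stimulated by 45 bp dsDNA with ATP and GTP substrates; cGAMP share of summed cGAMP plus half ATP and half GTP signals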
Target sequence (Q8C6L5 whole entry, looked up): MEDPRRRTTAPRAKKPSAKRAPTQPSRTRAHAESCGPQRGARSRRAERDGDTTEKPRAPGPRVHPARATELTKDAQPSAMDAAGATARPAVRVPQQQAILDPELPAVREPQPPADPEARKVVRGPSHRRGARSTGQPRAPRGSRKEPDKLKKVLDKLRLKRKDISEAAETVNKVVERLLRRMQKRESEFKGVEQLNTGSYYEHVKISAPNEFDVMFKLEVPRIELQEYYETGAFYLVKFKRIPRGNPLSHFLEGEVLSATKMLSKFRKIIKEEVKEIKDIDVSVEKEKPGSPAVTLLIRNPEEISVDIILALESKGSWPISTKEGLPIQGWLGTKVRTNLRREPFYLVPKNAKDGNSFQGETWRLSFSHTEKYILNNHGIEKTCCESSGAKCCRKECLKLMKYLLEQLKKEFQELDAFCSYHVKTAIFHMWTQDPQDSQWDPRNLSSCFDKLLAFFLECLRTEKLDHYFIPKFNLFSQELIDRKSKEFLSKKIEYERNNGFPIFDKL
Numbers stand for hits; ! = repeats disagree. The sample as a whole holds a higher share of hits than the screen did.

How did COCc1ccc(C(=O)N2C[C@@H](c3ccccc3)[C@@H]3[C@H]2C2CCN3CC2)o1 do in these assays?
mcGAS RapidFire: inactive

Results for Cc1ccnc(CC(C)N(C)Cc2ccc(Sc3nncn3C)o2)c1 (stereo not drawn) ?
mcGAS RapidFire: inactive

What do the screens show for `CCCCCCC(C)OC(=O)COc1ccc(Cl)cc1Cl` (stereo not drawn)?
mcGAS RapidFire: inactive

What do the screens show for `Oc1c(Cl)c(Cl)c(Cl)c(Cl)c1Cl`?
mcGAS RapidFire: 98

How did O=[N+]([O-])c1ccc(O)c([N+](=O)[O-])c1 do in these assays?
mcGAS RapidFire: 95.8

How did O=[N+]([O-])c1ccc(O)c(Cl)c1 do in these assays?
mcGAS RapidFire: inactive

What do the screens show for `O=c1c2cc(I)ccc2nc(/C=C/c2c[nH]c3ccccc23)n1-c1ccccc1`?
mcGAS RapidFire: inactive

How did CN(CCCC1CCCO1)C1CCNCC1 (stereo not drawn) do in these assays?
mcGAS RapidFire: inactive

How did O=C(CN1CCN(C(=O)Cc2ccc3ccccc3c2)CC1)NC1CC1 do in these assays?
mcGAS RapidFire: inactive

What do the screens show for `Cc1ccnn1-c1ccc(C(=O)N2CCC(C(=O)O)(c3ccccc3)CC2)cc1`?
mcGAS RapidFire: inactive

Results for O=c1c2ccccc2nc(Cc2ccccc2)n1-c1cccc(O)c1 ?
mcGAS RapidFire: inactive

What do the screens show for `CN(C)P(=O)(N(C)C)N1CCCc2ccccc21`?
mcGAS RapidFire: inactive

Results for CC(C)(C)NCC(O)COc1cccc2[nH]c(C#N)cc12 (stereo not drawn) ?
mcGAS RapidFire: inactive

What do the screens show for `c1ccc(N2CCNCC2)c(-c2cc3ccccc3o2)c1`?
mcGAS RapidFire: inactive

What do the screens show for `O=C(O)COc1ccc(Cl)cc1Cl`?
mcGAS RapidFire: 96

Results for O=C(CCn1ccc(=O)[nH]c1=O)N1[C@H]2CCNC[C@@H]1CC2 ?
mcGAS RapidFire: inactive

Results for FC(F)(F)c1cccc(C2CNCCO2)c1 (stereo not drawn) ?
mcGAS RapidFire: inactive

Results for Fc1cccc(F)c1CCNCc1cc(Br)c2c(c1)OCCCO2 ?
mcGAS RapidFire: inactive

Results for CCCCP(=S)(c1ccccn1)c1ccccn1 ?
mcGAS RapidFire: inactive

How did O=C(COc1ccc(Cl)cc1)N1CCCC(N2CCN(c3ccccc3F)CC2)C1 (stereo not drawn) do in these assays?
mcGAS RapidFire: inactive

How did COc1cccc([C@@H]2CCN(Cc3cccnc3OC)C[C@H]2O)c1 do in these assays?
mcGAS RapidFire: inactive

Results for CC(N)Cc1c(Cl)cccc1Cl (stereo not drawn) ?
mcGAS RapidFire: inactive

What do the screens show for `O=C(O)c1ccccc1-c1c2cc(Br)c(=O)cc-2oc2[c]([Hg])c(O)c(Br)cc12`?
mcGAS RapidFire: 99!

Results for CC1CC2CCCCC2N1Cc1ccon1 (stereo not drawn) ?
mcGAS RapidFire: inactive

What do the screens show for `Cc1nn(C(C)(C)C)c(C)c1C(=O)NC1CCSc2c(F)cccc21` (stereo not drawn)?
mcGAS RapidFire: inactive

How did O=C(O)COc1cc(Cl)c(Cl)cc1Cl do in these assays?
mcGAS RapidFire: 98

How did O=C(O)COc1ccccc1 do in these assays?
mcGAS RapidFire: inactive

How did Nc1ccc2c(c1)C13CCN4CC5=CCOC6CC(=O)N2C1C6C5CC43 (stereo not drawn) do in these assays?
mcGAS RapidFire: inactive

How did CC(C)=CC(=O)N1CCN(C)C2(CCN(C)CC2)C1 do in these assays?
mcGAS RapidFire: inactive

What do the screens show for `CCc1nn(C)c(Cl)c1CN1CC[C@@H](c2cccc(OC)c2)[C@H](O)C1`?
mcGAS RapidFire: inactive

How did CN1C2CCC1CC(N1CCN(C(=O)COCC(F)(F)F)CC1)C2 (stereo not drawn) do in these assays?
mcGAS RapidFire: inactive

What do the screens show for `CC(=O)NS(=O)(=O)c1ccc(NC(=O)c2cccn(Cc3ccccc3)c2=O)cc1`?
mcGAS RapidFire: inactive

What do the screens show for `N#Cc1ccc(NC(=O)c2ccc(Br)o2)cc1Cl`?
mcGAS RapidFire: inactive

How did O=c1c2ccccc2[se]n1-c1ccccc1 do in these assays?
mcGAS RapidFire: 93.8

Results for O=c1c(O)c(-c2ccc(O)c(O)c2)oc2c(O)c(O)cc(O)c12 ?
mcGAS RapidFire: 93

Screens (PubChem BioAssay)
